We go through 40 compounds from PubChem BioAssay (NCI).

SMILES strings stand for the structures. Values joined by “and” are separate entries in the source; they are usually repeats but may differ in a detail not shown here. Identical values can stand only once. The panel holds about 83,000 compounds, 20% with a hit somewhere; the sample as a whole holds those more often.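 Single-dose data. Exposure time 48 hours. Values below 10 considered active.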 A number with no mark means an inactive call. Active and inactive are the calls of the source.

The test system of the assay is MDA-MB-468 breast. The assay is described as follows: NCI-60 one-dose screen, 48 h (100 = growth as untreated, 0 = no growth, -100 = all killed). To be noted: 10 µM unless noted.
On to `O=C1C(N2CC2)=C(N2CC2)C(=O)C(N2CC2)=C1N1CC1`, for which the growth is 0.964% (active).
The figure for `O=C1CCCCC1CN1CCCCC1` (stereo not given) is 112%; for `C/C(=C(\c1ccc(OCCN2CCOCC2)cc1)c1ccc(OC(=O)Cc2ccccc2)cc1)c1ccc(Cl)cc1` it is 78.8%.
To `CC(=O)C(c1c(O)c2ccccc2oc1=O)c1cc(=O)oc2c1ccc1ccccc12` (stereo not given) belongs 96.6%; to `CC(C)=CCc1c(O)c(C(=O)CC(C)C)c(O)c2c(-c3ccccc3)cc(=O)oc12`, 23.1%.
To `COc1ccc(C(=O)c2sc3nc4c(cc3c2N)N2CCC4CC2)cc1OC` belongs 72.2%.
As for `COC(=O)[C@H](Cc1c[nH]c2ccccc12)NC(=O)[C@@H](OC)[C@@H]1Cc2cc3cc(OC4CC(OC5CC(O)C(O)C(C)O5)C(O)C(C)O4)c(C)c(O)c3c(O)c2C(=O)[C@H]1OC1CC(OC2CC(OC3CC(C)(O)C(O)C(C)O3)C(O)C(C)O2)C(O)C(C)O1` (stereo not given in full), the growth was -48.8% (active).
To `COc1ccc(O)c(CNC(=O)CN2CCCC2=O)c1` belongs 108%; to `Cc1cccc(N(C)c2cccc3c2C(=O)[Se]C3)c1C`, 16.9%.
Take `CC1(C)N=C(N)N=C(N)N1c1ccc(CCCCc2ccc(Cl)c(S(=O)(=O)F)c2)c(Cl)c1`: the growth is 6.7% (active).
To `C[C@@H]1C[C@H]2C(=O)O[C@@H](C)C(NC(=O)[C@H](Cc3cc(F)cc(F)c3)NC(=O)Nc3ccc(OS(=O)(=O)F)cc3)C(=O)N3CCC[C@H]3C(=O)N3CCO[C@H](C)[C@H]3C(=O)N[C@@H](CO)C(=O)N2C1` (stereo not given in full) belongs -7.29% (active); to `O=C(O)C(Br)CBr` (stereo not given), 94.8%; to `c1ccc(-c2ccc3ccccc3[o+]2)cc1`, 94%.
Consider `COc1ccc(/C=C\c2cc(OC)c(OC)c(OC)c2)cc1NS(=O)(=O)c1ccc(Cl)cc1`, for which the growth is 42.2%.
On to `CC(=O)OC[C@]1(C)C=C2C(=O)[C@](C)(O)C3(CC3)C(C)=C2[C@H]1OC(=O)N(C)CCN(C)C(=O)OC(C)(C)C`, for which the growth was -62.5% (active).
Take `CC[C@H](C)[C@H](NC(=O)CN(C)C)C(=O)N(C)[C@H](C[C@@H](OC(C)=O)c1nc(C(=O)NC23CC(C(=O)OC)(C2)C3)cs1)C(C)C`: the growth is -14.9% (active).
As for `C/C(=N/OC(=O)N(C)C)c1cc(Cl)ccc1Cl`, the growth is 102%.
The figure for `O=CN1N=C(c2ccccc2)CC1c1sc(N(CCCl)CCCl)nc1Cl` (stereo not given) is 94%; for `Cc1ccc(C(=O)C2CN(C)CCC2(O)c2ccc(C)cc2)cc1` (stereo not given) it is 119%; for `OCc1ccc2c(c1)OCO2` it is 97.6%.
In the case of `Cn1cc(C(=O)C[n+]2ccccc2)c2ccccc21`, the growth is 88%.
Consider `Cn1cc(-c2csc(-c3cn(CCCCN4CCCCC4)c4ccc(F)cc34)n2)c2cccnc21`, for which the growth is 93.3%.
To `CC(=O)O[C@H]1CC[C@]2(C)[C@H]3CC[C@]4(C)[C@@H](OC(C)=O)CC[C@H]4[C@@H]3[C@@H](C)[C@]2(O)C1` belongs 104%; to `CN1CC(=O)N(O)C1(C)c1cccnc1` (stereo not given), 94.8%.
As for `Nc1nc(=S)nc(N)[nH]1`, the growth is 99.3%.
The figure for `CC1=C2[C@H]3OC(=O)[C@@H](C)[C@@H]3CC[C@@]2(C)C=CC1=O` is 93.4%; for `Cc1ccc(CNc2nc3ccc(OC/C(=C/F)CN)cc3o2)cn1` it is 109%.
On to `N#CCCNc1ccccc1`, for which the growth was 108%.
The figure for `CN(CCCCN(C)CCOS(C)(=O)=O)CCOS(C)(=O)=O` is 76.9%; for `Cc1cc[n+](CCc2ccccc2)cc1` it is 61.2% and 72.9%; for `C[N+]12CCC34C5=CC(=O)C(=O)C=C5[N+]5(C)C(=O)CC6OCC=C(C1)C(CC32)C6C45` (stereo not given) it is 99.9%.
Take `COc1cc2c(c(OC)c1OC)-c1ccc(O)c(=O)cc1[C@@H](NC(C)=O)CC2`: the growth was 62.8%.
The figure for `CCCCCCCC[n+]1ccc2ccccc2c1` is 8.79% (active).
Consider `Nc1ccc(OCCNS(=O)(=O)c2cccc(S(=O)(=O)F)c2)c(Cl)c1`, for which the growth is 94.6%.
To `OCCNC1CCCCC1` belongs 109%.
`CC[C@H](C)[C@H](NC(=O)Nc1ccccc1)C(=O)N(C)[C@H](C[C@@H](OC(C)=O)c1nc(C(=O)N[C@@H](Cc2ccccc2)C[C@H](C)C(=O)OC)cs1)C(C)C`: the growth was -1.4% (active).
With `CCN1C(=O)NC(=O)C(C)(N2C(=O)c3c(F)c(F)c(F)c(F)c3C2=O)C1=O` (stereo not given), the growth was -6.73% (active).
To `C[C@@H]1CCC/C=C/[C@H]2C[C@@H](O)C[C@@H]2[C@@H](O)/C=C/C(=O)O1` belongs -21.4% (active); to `ClCc1ccc2ccccc2n1`, 84.1%; to `COC(=O)[C@@H](C)C[C@H](Cc1cn(C)c2ccccc12)NC(=O)c1csc([C@@H](C[C@H](C(C)C)N(C)C(=O)[C@@H](NC(=O)[C@H]2CCCCN2C)C(C)C)OC(C)=O)n1`, 28.6%.
